From PMC7862700, “An all-to-all approach to the identification of sequence-specific readers for epigenetic DNA modifications on cytosine” come the findings set out here.

What all share (test): DAPPL (digital affinity profiling via proximity ligation, sequencing); 10 mM Tris-HCl pH 7.5, 50 mM NaCl, 1 mM DTT, 4% glycerol, room temperature, 30 min; GST-TFs on glutathione beads, 16-mer random dsDNA library, 0.1% formaldehyde crosslink after washing; high values mean tight binding
For one test, the target named is T1, FLI1 (Homo sapiens, UniProt Q01543 1-452).
T1 sequence: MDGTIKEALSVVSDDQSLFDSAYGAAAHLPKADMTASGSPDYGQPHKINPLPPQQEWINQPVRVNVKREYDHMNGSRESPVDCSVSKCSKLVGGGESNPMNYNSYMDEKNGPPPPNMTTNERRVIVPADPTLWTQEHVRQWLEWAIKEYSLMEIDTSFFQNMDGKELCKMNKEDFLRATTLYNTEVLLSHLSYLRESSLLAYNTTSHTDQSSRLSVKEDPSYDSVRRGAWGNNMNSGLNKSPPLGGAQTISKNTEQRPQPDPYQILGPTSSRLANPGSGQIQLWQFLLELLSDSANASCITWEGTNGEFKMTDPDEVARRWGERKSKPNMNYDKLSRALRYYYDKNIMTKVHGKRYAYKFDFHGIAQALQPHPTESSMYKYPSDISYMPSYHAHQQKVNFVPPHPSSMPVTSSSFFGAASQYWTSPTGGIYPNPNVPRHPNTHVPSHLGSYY
Conditions: protein: recombinant; tags: N-terminal GST; dsDNA, one strand shown. An outline of the steps:
(§1)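 The binding signal reported is, for every hexamer, its read frequency for a factor over its read frequency for the tag-only sample. Reads came from pools of yeast-expressed, GST-fused human transcription factors on glutathione beads, barcoded with DNA and mixed with that sample, which were incubated with 200 nmole of a random double-stranded 16-mer DNA library in Tris/NaCl/DTT/glycerol buffer at room temperature for 30 min. After washing, the pools were crosslinked with 0.1% formaldehyde, proximity-ligated with BsaI/T4 ligase for 1 h at 37 °C, PCR-amplified and sequenced on an Illumina NextSeq500.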

The target in another test is T2, ELK1 (Homo sapiens, UniProt P19419 1-428).
T2 sequence: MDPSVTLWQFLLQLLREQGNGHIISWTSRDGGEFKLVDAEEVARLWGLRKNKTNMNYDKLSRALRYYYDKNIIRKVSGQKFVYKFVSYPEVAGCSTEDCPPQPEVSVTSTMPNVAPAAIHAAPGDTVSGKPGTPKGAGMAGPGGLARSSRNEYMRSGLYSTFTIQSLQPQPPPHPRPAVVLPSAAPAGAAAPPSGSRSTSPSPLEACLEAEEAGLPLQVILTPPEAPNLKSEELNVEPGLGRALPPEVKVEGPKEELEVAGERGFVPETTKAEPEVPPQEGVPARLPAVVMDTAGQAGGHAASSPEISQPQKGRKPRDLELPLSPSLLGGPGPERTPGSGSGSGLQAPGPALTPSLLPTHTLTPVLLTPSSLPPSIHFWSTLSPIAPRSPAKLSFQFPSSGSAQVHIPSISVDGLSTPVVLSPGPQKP
Conditions: protein: recombinant; tags: N-terminal GST; dsDNA, one strand shown. An outline of the steps: as §1

The target in another test is T3, GABPA (Homo sapiens, UniProt Q06546 1-454).
T3 sequence: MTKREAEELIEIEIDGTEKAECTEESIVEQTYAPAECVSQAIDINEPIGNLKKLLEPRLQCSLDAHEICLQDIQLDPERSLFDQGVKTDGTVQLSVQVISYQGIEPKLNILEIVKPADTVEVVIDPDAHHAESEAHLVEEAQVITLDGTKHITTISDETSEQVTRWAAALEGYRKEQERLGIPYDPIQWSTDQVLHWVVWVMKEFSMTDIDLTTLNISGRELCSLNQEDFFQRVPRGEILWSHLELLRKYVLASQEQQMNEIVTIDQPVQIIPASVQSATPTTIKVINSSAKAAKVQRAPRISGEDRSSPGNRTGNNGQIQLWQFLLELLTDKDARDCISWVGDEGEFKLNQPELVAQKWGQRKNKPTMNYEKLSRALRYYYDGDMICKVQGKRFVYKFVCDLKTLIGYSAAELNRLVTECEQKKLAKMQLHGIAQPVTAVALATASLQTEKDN
As to conditions: protein: recombinant; tags: N-terminal GST; dsDNA, one strand shown. An outline of the steps: as §1

In a further test the target is ELF1 (Homo sapiens, UniProt P32519 1-619). As to conditions: protein: recombinant; tags: N-terminal GST; dsDNA, one strand shown. An outline of the steps:
as §1

In another test the target is T4, EHF (Homo sapiens, UniProt Q9NZC4 1-300).
T4 sequence: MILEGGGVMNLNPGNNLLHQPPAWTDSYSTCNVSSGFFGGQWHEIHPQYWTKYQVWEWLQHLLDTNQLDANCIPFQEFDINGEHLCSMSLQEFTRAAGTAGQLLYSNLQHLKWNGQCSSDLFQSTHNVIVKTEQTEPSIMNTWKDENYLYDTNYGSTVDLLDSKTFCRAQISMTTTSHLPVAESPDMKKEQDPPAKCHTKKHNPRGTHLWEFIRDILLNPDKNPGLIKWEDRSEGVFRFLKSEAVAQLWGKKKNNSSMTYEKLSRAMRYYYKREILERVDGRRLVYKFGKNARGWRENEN
As to conditions: protein: recombinant; tags: N-terminal GST; dsDNA, one strand shown. An outline of the steps:
as §1

In a further test the target is SPIB (Homo sapiens, UniProt Q01892 1-262). As to conditions: protein: recombinant; tags: N-terminal GST; dsDNA, one strand shown. An outline of the steps: as §1
Sequence of SPIB (Q01892 whole entry): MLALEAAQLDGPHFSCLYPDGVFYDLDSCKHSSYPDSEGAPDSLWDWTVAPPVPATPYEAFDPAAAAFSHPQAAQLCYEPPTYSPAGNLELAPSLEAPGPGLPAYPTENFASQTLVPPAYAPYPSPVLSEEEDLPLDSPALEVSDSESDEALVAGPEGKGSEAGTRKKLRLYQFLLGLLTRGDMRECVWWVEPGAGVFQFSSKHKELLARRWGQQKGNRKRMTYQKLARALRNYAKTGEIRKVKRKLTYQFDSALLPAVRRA
For another test, the target named is T5, ELK3 (Homo sapiens, UniProt P41970 1-407).
T5 sequence: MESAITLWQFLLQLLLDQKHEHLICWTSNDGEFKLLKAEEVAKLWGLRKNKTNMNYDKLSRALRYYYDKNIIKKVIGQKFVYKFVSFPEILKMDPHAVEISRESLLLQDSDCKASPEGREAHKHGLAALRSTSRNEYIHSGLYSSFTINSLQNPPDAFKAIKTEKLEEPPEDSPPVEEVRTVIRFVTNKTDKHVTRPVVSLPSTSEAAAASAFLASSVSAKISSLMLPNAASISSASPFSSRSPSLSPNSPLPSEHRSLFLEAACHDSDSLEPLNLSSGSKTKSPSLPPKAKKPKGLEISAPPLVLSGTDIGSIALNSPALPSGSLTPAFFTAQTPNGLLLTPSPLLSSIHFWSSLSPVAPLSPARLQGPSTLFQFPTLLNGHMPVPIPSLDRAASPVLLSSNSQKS
Conditions: protein: recombinant; tags: N-terminal GST; dsDNA, one strand shown. An outline of the steps:
as §1

Another test deals with T6, FEV (Homo sapiens, UniProt Q99581 1-238).
T6 sequence: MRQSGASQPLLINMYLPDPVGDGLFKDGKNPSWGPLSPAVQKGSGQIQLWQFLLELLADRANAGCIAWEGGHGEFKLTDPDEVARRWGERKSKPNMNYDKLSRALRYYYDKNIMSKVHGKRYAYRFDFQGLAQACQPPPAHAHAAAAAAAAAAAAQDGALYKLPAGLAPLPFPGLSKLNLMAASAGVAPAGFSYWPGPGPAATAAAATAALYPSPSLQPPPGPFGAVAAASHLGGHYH
Conditions: protein: recombinant; tags: N-terminal GST; dsDNA, one strand shown. An outline of the steps:
as §1

In the next test the target is ETV5 (Homo sapiens, UniProt P41161 1-510). As to conditions: protein: recombinant; tags: N-terminal GST; dsDNA, one strand shown. An outline of the steps:
as §1

The target in a further test is HSF1 (Homo sapiens, UniProt Q00613 1-529). Conditions: protein: recombinant; tags: N-terminal GST; chain copies: 3; dsDNA, one strand shown. An outline of the steps: as §1
Sequence of HSF1 (Q00613 whole entry): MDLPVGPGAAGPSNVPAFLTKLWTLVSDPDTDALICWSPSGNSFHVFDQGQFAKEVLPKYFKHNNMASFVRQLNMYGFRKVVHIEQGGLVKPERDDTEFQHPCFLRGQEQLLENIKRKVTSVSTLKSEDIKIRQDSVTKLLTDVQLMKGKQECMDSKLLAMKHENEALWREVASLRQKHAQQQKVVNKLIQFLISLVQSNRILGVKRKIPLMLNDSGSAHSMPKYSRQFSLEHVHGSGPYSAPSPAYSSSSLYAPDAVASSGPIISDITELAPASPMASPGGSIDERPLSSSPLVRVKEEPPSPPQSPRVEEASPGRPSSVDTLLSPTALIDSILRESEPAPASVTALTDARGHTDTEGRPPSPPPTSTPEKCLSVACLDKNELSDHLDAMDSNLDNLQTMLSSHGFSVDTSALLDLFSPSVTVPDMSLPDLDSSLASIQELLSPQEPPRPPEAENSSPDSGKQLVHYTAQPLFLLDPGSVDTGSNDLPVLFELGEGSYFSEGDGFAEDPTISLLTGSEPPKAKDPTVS
The target of the next test is T7, SPIC (Homo sapiens, UniProt Q8N5J4 1-248).
T7 sequence: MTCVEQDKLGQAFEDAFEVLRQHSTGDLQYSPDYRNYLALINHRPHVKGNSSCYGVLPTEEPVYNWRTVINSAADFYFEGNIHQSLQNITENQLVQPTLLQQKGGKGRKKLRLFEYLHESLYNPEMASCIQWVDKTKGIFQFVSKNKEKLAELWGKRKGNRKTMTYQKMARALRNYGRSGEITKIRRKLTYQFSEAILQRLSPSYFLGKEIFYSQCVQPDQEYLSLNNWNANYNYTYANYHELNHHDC
Conditions: protein: recombinant; tags: N-terminal GST; dsDNA, one strand shown. An outline of the steps: as §1

Another test deals with ELF4 (Homo sapiens, UniProt Q99607 1-663). Conditions: protein: recombinant; tags: N-terminal GST; dsDNA, one strand shown. An outline of the steps:
as §1

For a further test, the target named is T8, ELK4 (Homo sapiens, UniProt P28324-2 1-405).
T8 sequence: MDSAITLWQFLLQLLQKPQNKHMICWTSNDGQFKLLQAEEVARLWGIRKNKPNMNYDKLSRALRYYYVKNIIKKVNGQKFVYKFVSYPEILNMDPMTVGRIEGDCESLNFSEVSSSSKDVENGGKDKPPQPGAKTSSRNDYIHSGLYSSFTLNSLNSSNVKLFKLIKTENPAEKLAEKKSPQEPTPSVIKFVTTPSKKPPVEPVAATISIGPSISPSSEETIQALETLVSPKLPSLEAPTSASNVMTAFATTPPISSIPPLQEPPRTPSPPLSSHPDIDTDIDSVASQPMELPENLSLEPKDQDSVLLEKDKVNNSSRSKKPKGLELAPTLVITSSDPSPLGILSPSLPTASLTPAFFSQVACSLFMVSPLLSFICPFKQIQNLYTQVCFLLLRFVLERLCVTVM
Conditions: protein: recombinant; tags: N-terminal GST; dsDNA, one strand shown. An outline of the steps:
as §1

A further test concerns the target T9, ETV2 (Homo sapiens, UniProt O00321 1-342).
T9 sequence: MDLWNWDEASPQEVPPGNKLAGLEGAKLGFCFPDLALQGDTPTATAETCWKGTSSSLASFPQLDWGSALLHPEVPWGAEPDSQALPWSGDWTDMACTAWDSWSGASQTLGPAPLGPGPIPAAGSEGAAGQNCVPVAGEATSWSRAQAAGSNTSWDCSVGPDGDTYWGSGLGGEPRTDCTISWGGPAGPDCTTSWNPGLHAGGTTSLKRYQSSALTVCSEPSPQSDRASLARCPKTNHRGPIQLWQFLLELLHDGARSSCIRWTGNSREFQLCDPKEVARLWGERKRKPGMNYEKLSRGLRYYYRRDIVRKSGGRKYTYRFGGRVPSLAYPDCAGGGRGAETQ
Conditions: protein: recombinant; tags: N-terminal GST; dsDNA, one strand shown. An outline of the steps: as §1

For another test, the target named is CRX (Homo sapiens, UniProt O43186 1-299). Conditions: protein: recombinant; tags: N-terminal GST; dsDNA, one strand shown. An outline of the steps:
as §1

A further test deals with ETV1 (Homo sapiens, UniProt P50549 1-477). As to conditions: protein: recombinant; tags: N-terminal GST; dsDNA, one strand shown. An outline of the steps: as §1
Sequence of ETV1 (P50549 whole entry): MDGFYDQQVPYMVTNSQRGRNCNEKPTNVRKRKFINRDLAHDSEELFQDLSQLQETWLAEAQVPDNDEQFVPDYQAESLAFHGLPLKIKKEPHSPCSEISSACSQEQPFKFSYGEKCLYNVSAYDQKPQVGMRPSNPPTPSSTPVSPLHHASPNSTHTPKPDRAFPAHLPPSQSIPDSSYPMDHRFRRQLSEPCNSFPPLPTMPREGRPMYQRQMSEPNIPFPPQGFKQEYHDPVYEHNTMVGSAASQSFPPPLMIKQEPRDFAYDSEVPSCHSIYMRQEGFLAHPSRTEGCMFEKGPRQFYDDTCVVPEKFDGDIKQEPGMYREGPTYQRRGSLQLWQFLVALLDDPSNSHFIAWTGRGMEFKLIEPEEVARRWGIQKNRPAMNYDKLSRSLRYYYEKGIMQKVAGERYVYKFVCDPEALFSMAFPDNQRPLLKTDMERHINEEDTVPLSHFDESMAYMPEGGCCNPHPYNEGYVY

Sequence of ELF1 (P32519 whole entry): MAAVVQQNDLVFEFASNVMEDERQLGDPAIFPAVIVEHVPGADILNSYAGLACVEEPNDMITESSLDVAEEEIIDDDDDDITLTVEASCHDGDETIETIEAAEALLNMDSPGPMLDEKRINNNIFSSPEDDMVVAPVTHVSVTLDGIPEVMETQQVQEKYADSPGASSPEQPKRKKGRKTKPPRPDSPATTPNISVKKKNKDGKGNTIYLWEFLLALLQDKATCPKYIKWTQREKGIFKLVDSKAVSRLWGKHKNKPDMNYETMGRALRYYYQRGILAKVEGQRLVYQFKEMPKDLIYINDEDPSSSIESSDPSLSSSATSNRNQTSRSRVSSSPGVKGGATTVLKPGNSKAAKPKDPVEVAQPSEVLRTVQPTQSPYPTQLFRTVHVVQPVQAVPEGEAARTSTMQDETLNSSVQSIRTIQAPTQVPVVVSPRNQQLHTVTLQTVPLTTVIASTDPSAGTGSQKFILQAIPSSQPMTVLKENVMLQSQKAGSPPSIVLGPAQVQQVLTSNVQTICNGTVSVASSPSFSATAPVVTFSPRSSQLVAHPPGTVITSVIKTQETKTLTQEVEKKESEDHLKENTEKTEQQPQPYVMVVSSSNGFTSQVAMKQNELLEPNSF
Sequence of CRX (O43186 whole entry): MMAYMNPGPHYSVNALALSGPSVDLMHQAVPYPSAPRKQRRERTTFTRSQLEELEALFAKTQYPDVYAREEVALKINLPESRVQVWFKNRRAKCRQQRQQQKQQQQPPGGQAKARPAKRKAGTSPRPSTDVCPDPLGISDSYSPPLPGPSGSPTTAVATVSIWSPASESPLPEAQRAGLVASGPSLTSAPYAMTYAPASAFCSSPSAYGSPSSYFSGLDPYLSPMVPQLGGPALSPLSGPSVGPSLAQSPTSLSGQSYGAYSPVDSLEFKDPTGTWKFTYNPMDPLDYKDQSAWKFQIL
Sequence of ELF4 (Q99607 whole entry): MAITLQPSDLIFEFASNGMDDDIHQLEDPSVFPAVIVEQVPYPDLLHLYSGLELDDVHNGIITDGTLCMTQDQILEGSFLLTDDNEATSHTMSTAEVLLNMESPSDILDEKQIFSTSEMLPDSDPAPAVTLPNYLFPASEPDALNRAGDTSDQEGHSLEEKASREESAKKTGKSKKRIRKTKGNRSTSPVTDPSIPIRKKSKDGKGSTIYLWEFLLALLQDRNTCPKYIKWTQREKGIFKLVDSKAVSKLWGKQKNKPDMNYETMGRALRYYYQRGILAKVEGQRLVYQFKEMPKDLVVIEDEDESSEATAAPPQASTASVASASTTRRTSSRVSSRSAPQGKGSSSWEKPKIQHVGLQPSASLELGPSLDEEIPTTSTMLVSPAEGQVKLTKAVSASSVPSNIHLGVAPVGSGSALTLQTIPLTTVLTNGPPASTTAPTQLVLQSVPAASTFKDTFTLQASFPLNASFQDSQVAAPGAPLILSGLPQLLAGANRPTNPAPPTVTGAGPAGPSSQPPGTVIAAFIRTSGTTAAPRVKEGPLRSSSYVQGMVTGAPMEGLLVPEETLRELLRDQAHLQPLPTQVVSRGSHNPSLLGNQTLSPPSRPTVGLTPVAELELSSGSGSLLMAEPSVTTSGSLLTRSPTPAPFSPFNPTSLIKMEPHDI
Sequence of ETV5 (P41161 whole entry): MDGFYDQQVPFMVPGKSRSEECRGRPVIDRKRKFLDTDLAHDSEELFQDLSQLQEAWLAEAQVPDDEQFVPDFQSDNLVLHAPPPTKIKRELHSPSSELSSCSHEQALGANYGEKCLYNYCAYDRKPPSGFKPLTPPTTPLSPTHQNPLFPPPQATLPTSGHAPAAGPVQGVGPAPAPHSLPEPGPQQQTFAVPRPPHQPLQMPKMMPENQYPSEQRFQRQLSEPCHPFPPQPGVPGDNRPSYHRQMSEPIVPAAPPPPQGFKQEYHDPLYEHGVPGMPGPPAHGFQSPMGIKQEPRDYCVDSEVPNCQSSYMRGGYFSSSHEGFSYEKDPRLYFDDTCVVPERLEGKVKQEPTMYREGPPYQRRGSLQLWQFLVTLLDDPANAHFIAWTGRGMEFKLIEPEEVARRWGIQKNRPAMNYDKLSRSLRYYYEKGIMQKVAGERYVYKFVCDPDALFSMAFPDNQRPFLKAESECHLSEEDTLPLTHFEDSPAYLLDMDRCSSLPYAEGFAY

As to CAGAAT, the binding signal in the test with FLI1 is 1 fold enrichment (6-mer frequency, TF over GST control); with ELK1 it was 1.01 fold enrichment (6-mer frequency, TF over GST control); in the test with GABPA, 1.02 fold enrichment (6-mer frequency, TF over GST control); with ELF1 it was 1.03 fold enrichment (6-mer frequency, TF over GST control); in the test with EHF, 1.05 fold enrichment (6-mer frequency, TF over GST control); with SPIB, 1.05 fold enrichment (6-mer frequency, TF over GST control). The binding signal in the test with ELK3 was 1.01 fold enrichment (6-mer frequency, TF over GST control); in the test with FEV, 1.05 fold enrichment (6-mer frequency, TF over GST control); in the test with ETV5, 1.01 fold enrichment (6-mer frequency, TF over GST control); with HSF1, 2.05 fold enrichment (6-mer frequency, TF over GST control); with SPIC, 1.01 fold enrichment (6-mer frequency, TF over GST control); with ELF4 it was 1.13 fold enrichment (6-mer frequency, TF over GST control). Further, the binding signal in the test with ELK4 was 1.05 fold enrichment (6-mer frequency, TF over GST control); with ETV2, 1.13 fold enrichment (6-mer frequency, TF over GST control); in the test with CRX, 1.34 fold enrichment (6-mer frequency, TF over GST control); in the test with ETV1 it was 1.04 fold enrichment (6-mer frequency, TF over GST control).
